A word on the AC50: it is the concentration giving half of the maximal activity seen.

Inconclusive results are not listed. The source made the active and inactive calls. Rule for the calls: active = hit-call score of the fitted dose curve at least 0.9, where 1 is the maximum; inconclusive = response in the unintended direction; inactive = score below 0.9.

Read-out in this experiment: ABC Transporter (ABCB1), ABCB1 (gene 5243)
In words: CLD_ABCB1_24hr: CellzDirect (CLD) Gene Expression Assay for ABC Transporter (ABCB1) at 24 hours (AID 2283684).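 For AC50: potency for increase in ABCB1 mRNA relative to DMSO vehicle.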 Here is the method:
CLD_24hr is a cell-based, multiplexed-readout assay that uses hepatocyte, a human liver primary cell, with measurements taken at 24 hours after chemical dosing in a 96-well plate.CLD_ABCB1_24hr is one of 16 assay component(s) measured or calculated from the CLD_24hr assay. It is designed to make measurements of mRNA induction, a form of inducible reporter, as detected with chemiluminescence signals by Quantitative Nuclease Protection Assay (qNPA) technology.Data from the assay component CLD_ABCB1_24hr was analyzed at the endpoint, CLD_ABCB1_24hr, in the positive analysis fitting direction relative to DMSO as the negative control and baseline of activity. Using a type of inducible reporter, gain-of-signal activity can be used to understand changes in the reporter gene as they relate to the gene ABCB1. Furthermore, this assay endpoint can be referred to as a primary readout. To generalize the intended target to other relatable targets, this assay endpoint is annotated to the transporter intended target family, where subfamily is ABC transporter.
Human hepatocyte cultures were treated daily for two consecutive days with fresh dosing solutions containing appropriate concentrations of the 320 ToxCast chemicals (chemical identities were blinded to CellzDirect and other ToxCast collaborators), vehicle control (0.2% DMSO), and positive control inducers as summarized in Table 1. Due to the large number of treatment groups and chemicals examined, the ToxCast chemicals were divided into two groups (spanning two independent cultures of hepatocytes from separate donor preparations (Hu778: ToxCast plates 1 and 2; Hu776: ToxCast plates 3 and 4). Each preparation of human hepatocyte cultures was treated with respective vehicle control, medium only control, set of six positive controls/reference chemicals for the five hepatic receptor pathways, and a subset of eight of the ToxCast chemicals (indoxacarb, pyrithiobac-sodium, norflurazon, cyhalofop-butyl, methomyl, thiram, acetochlor, and propiconazole). These replicate data, coupled with internal replicates designed within the blinded ToxCast chemical library, provided additional data to evaluate interindividual differences between hepatocyte preparations and their potential impact on chemical profiles.Cell morphology and integrity were evaluated using phase-contrast microscopy as an indicator of hepatocyte cell health (Tyson & Green, 1987). Cultures for each treatment group (i.e., media, vehicle [0.2% DMSO], positive control inducers [multiple concentrations], and the ToxCast chemicals [multiple concentrations]) were observed and cell morphology was assessed relative to vehicle control cultures at each harvest time point (0, 6, 24, or 48 h). […] Images were evaluated at the conclusion of the study to assess changes in cell integrity and account for the effects of chemical exposure on uncharacteristic changes in concentration-dependent gene expression profiles. The results from these determinations of apparent cytotoxicity were annotated (yes/no) alongside the corresponding qNPA data for reference.At the conclusion of each treatment period, hepatocyte cultures (96-well) were washed with 1 volume of HBSS, lysed by addition of 25 ul ArrayPlate lysis buffer (HTG, Tucson, AZ), and 70 ul/well of Denaturation Oil, denatured by incubation at 95C for 10 min, and frozen at approximately -70C until analysis by nuclease protection assay (qNPA) (Roberts et al., 2007). For qNPA analysis, cell lysates were thawed at 50C for approximately 30 min, qNPA probes were added, and samples were incubated at 95C for 10 min to begin the detection process by denaturing the target RNA, dissociating the duplexes and secondary structure hybridization. At the conclusion of the hybridization period, S1 nuclease reagent was added to each sample to digest all nonprotected nucleotides at 50C for 60-90 min. […]
Take `CCc1cccc(C)c1N(C(=O)CCl)C(C)COC` (stereo not given): the molecule was called inactive.

`CCCCOC(=O)[C@@H](C)Oc1ccc(Oc2ccc(C#N)cc2F)cc1`: the outcome was inactive.

Consider `CON=C(C(=O)OC)c1ccccc1CON=C(C)c1cccc(C(F)(F)F)c1`, for which the outcome was inactive.

For `CN(C)C(=O)Nc1cccc(C(F)(F)F)c1`, the molecule was called inactive.

As for `CCOC(=O)CC(SP(=O)(OC)OC)C(=O)OCC` (stereo not given), the outcome was inactive.

As for `Cc1nn(-c2cc(NS(C)(=O)=O)c(Cl)cc2Cl)c(=O)n1C(F)F`, the result was inactive.

For `CCOP(=O)(SC(C)CC)N1CCSC1=O` (stereo not given), the call was inactive.

Take `CC(C1CC1)C(O)(Cn1cncn1)c1ccc(Cl)cc1` (stereo not given): the molecule was called inactive.

For `C[N+]1(C)CCCCC1`, the result was inactive.

On to `CN(C)NC(=O)CCC(=O)O`, for which the result was inactive.

On to `CNC(=O)Oc1cccc2c1OC(C)(C)O2`, for which the result was inactive.

Regarding `O=C(O)c1cc(Oc2ccc(C(F)(F)F)cc2Cl)ccc1[N+](=O)[O-]`, the call was inactive.

`C=C(C)[C@H]1Cc2c(ccc3c2O[C@@H]2COc4cc(OC)c(OC)cc4[C@@H]2C3=O)O1`: the molecule was called inactive.

Regarding `COc1cc(OC)nc(Sc2cccc(Cl)c2C(=O)O)n1`, the molecule was called inactive.

For the molecule `CSc1nnc(C(C)(C)C)c(=O)n1N`, the outcome was inactive.

Regarding `CSc1nc(NC(C)C)nc(NC(C)C)n1`, the result was inactive.

As to `CCCSP(=O)(OCC)SCCC`, the molecule was called inactive.

On to `CCCOCC(=Nc1ccc(Cl)cc1C(F)(F)F)n1ccnc1`, for which the AC50 was 32 µM (active).

As to `CCOP(=S)(OCC)SCCSCC`, the molecule was called inactive.

As for `CNC(=O)ON=C(SC)C(=O)N(C)C`, the molecule was called inactive.

`O=c1ccc(=O)[nH][nH]1`: the outcome was inactive.

With `C#CCC1=C(C)C(OC(=O)C2C(C=C(C)C)C2(C)C)CC1=O` (stereo not given), the molecule was called inactive.

As to `CSC1=N[C@@](C)(c2ccccc2)C(=O)N1Nc1ccccc1`, the molecule was called inactive.

Turning to `COP(=O)(OC)OC(Br)C(Cl)(Cl)Br` (stereo not given), the molecule was classed as inactive.

In the case of `CCOP(=S)(OCC)Oc1cc(C)nc(C(C)C)n1`, the molecule was classed as inactive.

With `CC1(C(=O)Nc2ccc(O)c(Cl)c2Cl)CCCCC1`, the molecule was classed as inactive.

`COP(=O)(OC)C(O)C(Cl)(Cl)Cl` (stereo not given): the molecule was called inactive.

With `CCCCN(CC)c1c([N+](=O)[O-])cc(C(F)(F)F)cc1[N+](=O)[O-]`, the outcome was inactive.

Turning to `C[Si](Cn1cncn1)(c1ccc(F)cc1)c1ccc(F)cc1`, the half-maximal activity concentration (AC50) is 4.51 µM (active).

Consider `CC(=NC#N)N(C)Cc1ccc(Cl)nc1`, for which the result was inactive.

On to `CCOP(=S)(OCC)Oc1ccc([N+](=O)[O-])cc1`, for which the outcome was inactive.

For the molecule `CCCCOC(=O)c1ccccc1C(=O)O`, the molecule was classed as inactive.

On to `COc1ccc(C(=CC(=O)N2CCOCC2)c2ccc(Cl)cc2)cc1OC`, for which the call was inactive.

`COc1cccc(C(=O)NN(C(=O)c2cc(C)cc(C)c2)C(C)(C)C)c1C`: the molecule was called inactive.

`CNc1cnn(-c2cccc(C(F)(F)F)c2)c(=O)c1Cl`: the call was inactive.

For `CCNc1nc(Cl)nc(NC(C)(C)C#N)n1`, the call was inactive.

In the case of `CNC(=O)ON=C(C)SC`, the molecule was called inactive.

For `CCCCSP(=O)(SCCCC)SCCCC`, the result was inactive.

As to `COP(=O)(NC(C)=O)SC` (stereo not given), the molecule was classed as inactive.

As for `CCc1cccc(CC)c1N(COC)C(=O)CCl`, the call was inactive.
